The text below walks through data of the supplement of paper PMC8699584.

Values joined by “and” are separate entries in the source; they are usually repeats but may differ in a detail not shown here. Equal values may be shown once. Where a name gives a salt, the structure may show the parent alone. ± gives the standard deviation of the averaged measurements.

In the experiment the test system is Mv4-11. Kind of experiment: cell viability relative to DMSO control (bortezomib = 0%); higher = less growth inhibition. The note with it: 10 nM; 72 h. In outline: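 Each plate's values were converted to percentages by linear regression, taking DMSO-treated cells as 100% and positive-control-treated cells as 0%. These plates were 384-well plates of 679 approved and investigational compounds at a single 10 nM dose, onto which acute myeloid leukemia cells were dispensed at 1000 cells per well in 50 µL for 72 h, in duplicate. Cell viability came from CellTiter-Glo luminescence on an EnVision reader.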
In the case of `c1cc(-c2cnn3cc(-c4ccc(N5CCNCC5)cc4)cnc23)c2cccnc2c1`, the cell viability was found to be 103 ± 1.1%.
The same measure for `O=C(NC[C@H](O)CO)c1ccncc1Nc1ccc(I)cc1F`: 103% and 92.3%.
As to `CN(C)CCN(Cc1ccc(Cl)cc1)c1ccccn1` [Chloropyramine hydrochloride], the cell viability came out at 107 ± 12%.
For `O=C(Nc1cc(Oc2cc(F)c(NC(=O)C3(C(=O)Nc4ccc(F)cc4)CC3)cc2F)ccn1)C1CC1` [Altiratinib(DCC2701)] the value was 120 ± 8.4%; for `C[S+]([O-])c1ccc(-c2nc(-c3ccc(F)cc3)c(-c3ccncc3)[nH]2)cc1` (stereo unspecified), 110% and 114% and 112%; for `O=C1Nc2ccc(CN3C(=O)CSC3=O)cc2/C1=C/c1cc(CN2CCOCC2)c[nH]1`, 110 ± 8.4%.
With `COc1cc2nccc(Oc3ccc(NC(=O)Nc4cc(C)on4)c(Cl)c3)c2cc1OC` [Tivozanib (AV-951)], the cell viability was found to be 96.1 ± 11%.
Consider `Cc1cccc(/C=N/Nc2cc(N3CCOCC3)n3nc(-c4ccncc4)cc3n2)c1`, for which the cell viability stood at 122 ± 4.4%.
The same measure for `CCCCNc1ncc(-c2ccc(CN3CCOCC3)cn2)c(NC2CCC(O)CC2)n1` (stereo unspecified): 99.9 ± 5.7%; for `COC(=O)[C@]12CCC(C)(C)C[C@H]1[C@H]1C(=O)C=C3[C@@]4(C)C=C(C#N)C(=O)C(C)(C)[C@@H]4CC[C@@]3(C)[C@]1(C)CC2` [Bardoxolone Methyl]: 104 ± 1.1%.
For `O=C(O)c1ccc2nc(-c3ccccc3)c(-c3ccccc3)nc2c1` the value was 111.7 ± 0.8%; for `C=C1C[C@@]2(O)O[C@@]3(C[C@H]2C(C)C)[C@@H](C)CC[C@@H]13` [Curcumol], 97.2 ± 4.6%.
For `Nc1ncnc2c1c(-c1cnc3[nH]ccc3c1)nn2C1CCCC1` the value was 125 ± 14%.
Consider `N#CCNC(=O)c1ccc(-c2ccnc(Nc3ccc(N4CCOCC4)cc3)n2)cc1` [Momelotinib (CYT387)], for which the cell viability turned out to be 110 ± 16%.
Consider `Cn1c(=O)n(-c2ccc(C(C)(C)C#N)cc2)c2c3cc(-c4cnc5ccccc5c4)ccc3ncc21`, for which the cell viability came out at 109 ± 15%.
For `C[C@H](NC(=O)/C(C#N)=C/c1cccc(Br)n1)c1ccccc1` the value was 99.3 ± 5.6%.
For `CC(C)=CCc1cc2c(cc1O)oc(=O)c1c3ccc(O)cc3oc21` [Psoralidin] the value was 124 ± 22%.
For `CC[C@@H]1C(=O)N(C)c2cnc(Nc3ccc(C(=O)NC4CCN(C)CC4)cc3OC)nc2N1C1CCCC1` the value was 96.8 ± 16%.
Regarding `C[C@@H]1CN(C(=O)c2ccc(NC(=O)c3cc(O[C@H](C)c4c(Cl)ccc(F)c4Cl)c(N)nn3)cc2)C[C@H](C)N1` [Ensartinib], the cell viability stood at 118 ± 12%.
For `Cc1c(NC(=O)c2ccc(C(C)(C)C)cc2)cccc1-c1cn(C)c(=O)c(Nc2ccc(C(=O)N3CCOCC3)cc2)n1` the value was 115 ± 8.8%.
The same measure for `CN1CCN(c2ccc(Nc3cc(-c4cccc(-n5ccc6cc(C7CC7)cc(F)c6c5=O)c4CO)cn(C)c3=O)nc2)CC1`: 107 ± 8.8%.
Take `COc1cc2c(Oc3ccc4[nH]c(C)cc4c3F)ncnc2cc1OCCCN1CCCC1` [Cediranib (AZD2171)]: the cell viability stood at 107 ± 10%.
For `NC(=O)c1ccc(NC(=O)NCc2cccc(C(=O)Nc3ccc4c(c3)CNCC4)c2)cc1` the value was 119 ± 19%.
The same measure for `CNc1nc(-c2ccc3c(N)n[nH]c3c2)cc(N2C[C@@H](C(=O)NC3CCCCC3)CC[C@H]2C)n1`: 99.15 ± 0.68%; for `O=c1sn(-c2cccc3ccccc23)c(=O)n1Cc1ccccc1` [Tideglusib]: 95.4 ± 20%.
For `O=C(NOCC1CC1)c1cc(Br)c(F)c(F)c1Nc1ccc(I)cc1Cl` the value was 113 ± 2.4%.

By cell viability is commonly meant a read-out of living cells in per cent, often relative to untreated cells.
